Potency and outcome data for 13 molecules are collected here from PubChem BioAssay (NCATS).

Records with an inconclusive call do not appear. Entries that show only a call come without a potency. Activity calls are given as the source filed them. Unless noted, the call rests on the fitted dose curve; in most records, active means well fitted curve in the direction sought with a large enough effect; inconclusive means small, poorly fitted or top-dose-only effect, or another doubt; inactive means no such curve, though single readings can be large; an effect the other way counts as inactive or inconclusive.

The target in assay [1] is Calcium and integrin-binding protein 1 (Homo sapiens) (UniProt Q99828). In words: Primary qHTS for Identification of Calcium Integrin Binding Protein 1 (CIB1) Competitor (AID 1508620).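 Further: GST tagged CIB1 binding a fluorescein labelled alphaIIb integrin peptide tracer; top concentration of the series differs between compounds.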 The conditions noted are these: CIB1-GST / FITC-alphaIIb peptide fluorescence polarization; series mostly up to 57.7 µM. A digest of the protocol: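 Fluorescence polarization competition: CIB1-GST (1 uM final) preincubated with compound 15 min at room temperature, then FITC-labeled alphaIIb peptide (100 nM final) added for another 15 min. Polarization read at Ex 480/Em 540.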
Sequence of Calcium and integrin-binding protein 1 (Homo sapiens) (Q99828 whole entry, looked up): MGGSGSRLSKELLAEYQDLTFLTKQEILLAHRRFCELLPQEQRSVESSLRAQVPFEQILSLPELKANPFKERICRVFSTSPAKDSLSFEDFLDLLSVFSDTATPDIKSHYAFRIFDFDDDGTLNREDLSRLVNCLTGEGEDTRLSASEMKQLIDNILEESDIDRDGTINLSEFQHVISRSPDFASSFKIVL
(In general: qHTS replaces the single test concentration by a dilution series.)

Assay [2] is described as follows: Primary qHTS for inhibitors of La Crosse Virus (LACV) - induced cell death in SH-SY5Y cells (AID 1508616).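 Further: top concentration of the series differs between compounds; higher means more rescue of cells from virus-induced death.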 The conditions noted are these: SH-SY5Y LACV cytopathicity rescue, ATP luminescence, 6 d; series mostly up to 4.29 µM. An outline of the steps:
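Readout was luminescence from ATPLite 1step added after a 6-day LACV infection (0.01 MOI) of SH-SY5Y cells that had received pin-transferred compound 24 hr after seeding.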

The nature of assay [3]: Primary qHTS for small molecule stabilizers of the endoplasmic reticulum resident proteome: Secreted ER Calcium Modulated Protein (SERCaMP) assay (AID 1508630). Particulars: SH-SY5Y GLuc-SERCaMP (Gaussia luciferase released on ER calcium loss) secretion, thapsigargin, luminescence; series mostly up to 38.4 µM. An outline of the steps:
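GLuc-SERCaMP-expressing SH-SY5Y cells, pretreated 16 h with compound, are challenged with thapsigargin to empty ER calcium stores; after 4 h, coelenterazine is added directly to the medium and luminescence is imaged.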

Assay [4] in a line: A High-Content qHTS Against Drug Library for the Identification of Small Molecules that Inhibit DYT1 Early Onset Primary Dystonia-Associated Cell Pathology (AID 1645839; calls by dose curve). The conditions noted are these: HEK293 Flp-In EGFP-delE TorsinA, punctate imaging, 48 h; series mostly up to 46.1 µM. A digest of the protocol:
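Readout: %pathology, the punctate EGFP-TorsinA distribution from imaging, as the primary channel and cell count as the toxicity counterscreen. HEK293 Flp-In cells expressing delE TorsinA were induced with tetracycline and treated with compound for 48 h.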

In assay [5] the target is Calcium and integrin-binding protein 1 (Homo sapiens) (UniProt Q99828). In words: Confirmatory qHTS for Identification of Calcium Integrin Binding Protein 1 (CIB1) Competitor (AID 1508617). Further: potency means the concentration at half of the fitted maximal effect; nearly all actives have a fitted effect of over 65% in size. Particulars: CIB1 binding competition assay, biochemical qHTS; series mostly up to 114 µM. A digest of the protocol: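 Fluorescence polarization competition: CIB1-GST (1 uM final) in 5 mM HEPES pH 7.4, 125 mM NaCl, 5 mM CaCl2, 0.01% Tween20 preincubated 15 min RT with compound (up to 114 uM), then FITC-alphaIIb peptide (100 nM) added, 15 min RT.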

Assay [6] can be described thus: Counterscreen qHTS for small molecule stabilizers of the endoplasmic reticulum resident proteome: GLuc-NoTag assay (AID 1508627).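 Further: SH-SY5Y cells given compound then 100 nM thapsigargin to empty ER calcium.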 Particulars: Gaussia luciferase NoTag secretion counterscreen, luminescence, thapsigargin 100 nM for final 4 h; series mostly up to 76.4 µM. A digest of the protocol:
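SH-SY5Y cells stably expressing constitutively secreted GLuc (no SERCaMP tag) were pre-incubated 5 h, treated with compound for 19 h, then 100 nM thapsigargin for 4 h at 37C; medium GLuc read by coelenterazine luminescence.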
(Counterscreens check selectivity or assay interference.)

`CCC[C@H](N[C@@H](C)C(=O)N1[C@@H]2CCCC[C@H]2C[C@H]1C(=O)O)C(=O)OCC`: the Potency entry in assay [1] is “inactive”.

Turning to `COc1cc(CNC(=O)CCCCC=CC(C)C)ccc1O`, the Potency result in assay [1] was “inactive”.

`CC(C)Oc1cc(Nc2nc(N[C@@H](C)c3ccc(F)cn3)ncc2Cl)[nH]n1`: in assay [1], the Potency entry is “inactive”.

As for `N#CC(=C1Nc2ccccc2S1)c1ccnc(OCc2ccc(CN3CCOCC3)cc2)n1`, in assay [1], the Potency entry was “inactive”.

Take `C[C@@H]1C[C@H]2[C@@H]3CCC4=CC(=O)C=C[C@]4(C)[C@@]3(F)[C@@H](O)C[C@]2(C)[C@@]1(O)C(=O)CO`: the molecule was called inactive in assay [2] and in assay [4]. In assay [3], the Potency entry was “inactive”.

With `CO[C@@H]1C(N(C)C(=O)c2ccccc2)C[C@H]2O[C@]1(C)n1c3ccccc3c3c4c(c5c6ccccc6n2c5c31)C(=O)NC4=O` (stereo partly specified), the Potency in assay [5] was 15.8 µM (active). Further, in assay [3], the Potency entry was “inactive”.

`CC=C1C2C=C(C)CC1(N)c1ccc(=O)[nH]c1C2` (stereo unspecified): the Potency entry in assay [1] is “inactive”.

Take `COc1ccc(Cn2ccc3ccc(C(=O)NO)cc32)cc1`: in assay [1], the Potency entry is “inactive”.

For `CO[C@H]1/C=C\O[C@@]2(C)Oc3c(C)c(O)c4c(O)c(c5c(nc6cc(C)ccn65)c4c3C2=O)NC(=O)C(C)=CC=C[C@H](C)[C@H](O)[C@@H](C)[C@@H](O)[C@@H](C)[C@H](OC(C)=O)[C@H]1C`, the Potency result in assay [1] was “inactive”.

Turning to `O=C(O)CCNc1cc(N2CCc3ccccc3CC2)nc(-c2ccccn2)n1`, the Potency entry in assay [1] was “inactive”.

With `CN(C)N=Nc1nc[nH]c1C(N)=O`, the Potency result in assay [1] was “inactive”.

In the case of `CCCCC[C@H](O)C=C[C@H]1[C@H](O)CC(=O)[C@H]1CC=CCCCC(=O)O`, the molecule was classed as inactive in assay [2] and in assay [4]. The Potency result in assay [1] and in assay [3] was “inactive” in each case.

Regarding `O[C@@H](COc1cccc2ncccc12)CN1CCN(C2c3ccccc3[C@@H]3[C@H](c4ccccc42)C3(F)F)CC1` (stereo partly specified), the outcome in assay [2] was inactive. The Potency entry in assay [1] and in assay [6] was “inactive” in each case.
